Reference: article PMC7862700, “An all-to-all approach to the identification of sequence-specific readers for epigenetic DNA modifications on cytosine”

What follows are sequences tested against T1, SPDEF (Homo sapiens, UniProt O95238 1-335) (assay: DAPPL (digital affinity profiling via proximity ligation, sequencing); 10 mM Tris-HCl pH 7.5, 50 mM NaCl, 1 mM DTT, 4% glycerol, room temperature, 30 min; GST-TFs on glutathione beads, 16-mer random dsDNA library, 0.1% formaldehyde crosslink after washing; high values mean tight binding). Conditions: protein: recombinant; tags: N-terminal GST; dsDNA, one strand shown.
T1 sequence: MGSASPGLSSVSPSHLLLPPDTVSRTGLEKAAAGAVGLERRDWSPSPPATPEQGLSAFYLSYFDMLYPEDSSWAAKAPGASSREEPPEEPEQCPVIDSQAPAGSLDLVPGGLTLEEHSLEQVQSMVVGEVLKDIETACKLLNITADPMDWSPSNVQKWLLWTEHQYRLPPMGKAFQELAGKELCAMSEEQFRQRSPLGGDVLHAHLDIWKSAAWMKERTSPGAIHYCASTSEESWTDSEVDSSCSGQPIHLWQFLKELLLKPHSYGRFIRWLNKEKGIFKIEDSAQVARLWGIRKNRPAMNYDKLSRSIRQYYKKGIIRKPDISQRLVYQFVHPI
Procedure, shortened: (§1)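 In yeast, human transcription factors were expressed with a GST fusion, then pulled down on glutathione beads and given DNA barcodes. Pooled with a tag-only sample, they were exposed to 200 nmole of a 16-mer random double-stranded DNA library (Tris/NaCl/DTT/glycerol buffer, room temperature, 30 min), washed, crosslinked with 0.1% formaldehyde, proximity-ligated using BsaI/T4 ligase for 1 h at 37 °C, PCR-amplified and read on an Illumina NextSeq500. Each hexamer's frequency of reads for a factor, divided by the matching frequency for the tag-only sample, gives the binding signal.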

Compared with AAGCAC, CCCCTG is lower in binding signal: 1.29 fold enrichment (6-mer frequency, TF over GST control) for the first, 1.17 fold enrichment (6-mer frequency, TF over GST control) for the second.

First: AACGGC
Second: CCTTTG
The binding signal of the first is lower: 1.16 fold enrichment (6-mer frequency, TF over GST control) for the first, 1.22 fold enrichment (6-mer frequency, TF over GST control) for the second.

Going from CGCCGC to ACACAT, the binding signal rises from 1.08 fold enrichment (6-mer frequency, TF over GST control) to 1.31 fold enrichment (6-mer frequency, TF over GST control).

Going from TAAGCC to TGCACG, the binding signal falls from 1.12 fold enrichment (6-mer frequency, TF over GST control) to 1.11 fold enrichment (6-mer frequency, TF over GST control).

First: ACCCCA
Second: TGAATG
The binding signal of the first is lower: 1.02 fold enrichment (6-mer frequency, TF over GST control) for the first, 1.28 fold enrichment (6-mer frequency, TF over GST control) for the second.

Each sequence was assayed against T2, ETV7 (Homo sapiens, UniProt Q9Y603 1-341) in the same assay as above. Conditions: protein: recombinant; tags: N-terminal GST; dsDNA, one strand shown.
T2 sequence: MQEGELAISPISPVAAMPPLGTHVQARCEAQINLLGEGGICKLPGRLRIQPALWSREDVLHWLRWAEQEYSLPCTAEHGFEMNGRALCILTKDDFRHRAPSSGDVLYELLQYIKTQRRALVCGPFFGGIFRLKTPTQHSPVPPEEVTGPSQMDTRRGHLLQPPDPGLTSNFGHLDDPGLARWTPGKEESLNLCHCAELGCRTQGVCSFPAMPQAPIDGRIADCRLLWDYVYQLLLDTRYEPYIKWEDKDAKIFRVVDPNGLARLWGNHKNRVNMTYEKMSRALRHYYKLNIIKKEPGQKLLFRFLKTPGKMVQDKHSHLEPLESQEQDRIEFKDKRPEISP
Procedure, shortened: as §1

Going from CCCCAC to GTATGC, the binding signal rises from 1.11 fold enrichment (6-mer frequency, TF over GST control) to 1.27 fold enrichment (6-mer frequency, TF over GST control).

Going from TCATTA to TCCCTG, the binding signal rises from 1.16 fold enrichment (6-mer frequency, TF over GST control) to 1.23 fold enrichment (6-mer frequency, TF over GST control).

First: ACTAAG
Second: ACACCC
The binding signal of the first is higher: 1.14 fold enrichment (6-mer frequency, TF over GST control) for the first, 1.09 fold enrichment (6-mer frequency, TF over GST control) for the second.

First: TCCCGA
Second: CACCTC
The binding signal of the first is higher: 1.35 fold enrichment (6-mer frequency, TF over GST control) for the first, 1.17 fold enrichment (6-mer frequency, TF over GST control) for the second.

Going from AATTCA to GCCTAT, the binding signal falls from 1.28 fold enrichment (6-mer frequency, TF over GST control) to 1.24 fold enrichment (6-mer frequency, TF over GST control).

Compared with CACCAT, CTTTCG is higher in binding signal: 1.15 fold enrichment (6-mer frequency, TF over GST control) for the first, 1.3 fold enrichment (6-mer frequency, TF over GST control) for the second.

First: GTACAC
Second: CTCGAA
The binding signal of the first is higher: 1.24 fold enrichment (6-mer frequency, TF over GST control) for the first, 1.19 fold enrichment (6-mer frequency, TF over GST control) for the second.

Compared with CTTACG, TATACC is higher in binding signal: 1.1 fold enrichment (6-mer frequency, TF over GST control) for the first, 1.15 fold enrichment (6-mer frequency, TF over GST control) for the second.

First: GGACAT
Second: TAGGAA
The binding signal of the first is higher: 1.23 fold enrichment (6-mer frequency, TF over GST control) for the first, 1.04 fold enrichment (6-mer frequency, TF over GST control) for the second.

Going from GATTTC to ACCTCA, the binding signal falls from 1.56 fold enrichment (6-mer frequency, TF over GST control) to 1.04 fold enrichment (6-mer frequency, TF over GST control).

First: ACGATA
Second: TGTCCT
The binding signal of the first is lower: 1.22 fold enrichment (6-mer frequency, TF over GST control) for the first, 1.4 fold enrichment (6-mer frequency, TF over GST control) for the second.

Going from TGCCAT to AATCAT, the binding signal falls from 1.09 fold enrichment (6-mer frequency, TF over GST control) to 1.04 fold enrichment (6-mer frequency, TF over GST control).

First: CTCGGC
Second: CAAGCA
The binding signal of the first is higher: 1.34 fold enrichment (6-mer frequency, TF over GST control) for the first, 1.1 fold enrichment (6-mer frequency, TF over GST control) for the second.

First: AAACTG
Second: GCTCAT
The binding signal of the first is lower: 1.13 fold enrichment (6-mer frequency, TF over GST control) for the first, 1.23 fold enrichment (6-mer frequency, TF over GST control) for the second.

Going from ACAAGC to CATCAC, the binding signal rises from 1.01 fold enrichment (6-mer frequency, TF over GST control) to 1.08 fold enrichment (6-mer frequency, TF over GST control).

First: AAGCAC
Second: CCCCTG
The binding signal of the first is higher: 1.3 fold enrichment (6-mer frequency, TF over GST control) for the first, 1.13 fold enrichment (6-mer frequency, TF over GST control) for the second.

First: AACGGC
Second: CCTTTG
The binding signal of the first is lower: 1.11 fold enrichment (6-mer frequency, TF over GST control) for the first, 1.33 fold enrichment (6-mer frequency, TF over GST control) for the second.

First: CGCCGC
Second: ACACAT
The binding signal of the first is lower: 1.11 fold enrichment (6-mer frequency, TF over GST control) for the first, 1.27 fold enrichment (6-mer frequency, TF over GST control) for the second.

First: TAAGCC
Second: TGCACG
The binding signal of the first is lower: 1.1 fold enrichment (6-mer frequency, TF over GST control) for the first, 1.19 fold enrichment (6-mer frequency, TF over GST control) for the second.

First: ACCCCA
Second: TGAATG
The binding signal of the first is lower: 1.06 fold enrichment (6-mer frequency, TF over GST control) for the first, 1.21 fold enrichment (6-mer frequency, TF over GST control) for the second.
